In the library only some 3% were active in any assay of this set; here they are far more common.
TSG101-PTAP inh – qHTS Assay for Iinhibitors of HIV-1 Budding by Blocking the Interaction of PTAP/TSG101; Fluorescence polarization, FITC-PTAP peptide / Tsg101 binding; Potency, µM (top dose mostly 115 µM), for inactives: top-dose activity change, negative = inhibition, actives largely listed as inhibitors; 340,000 tested, under 10 active; AID 493005, 2010; active = well fitted inhibition curve with a large enough effect in the main read-out, with a control signal flat, not every such curve was filed as active; inconclusive = small, poorly fitted or top-dose-only effect, or effect the other way, or a change in a side signal; inactive = no such curve, though single readings can be large or run the other way; also: % of control where 0% means no effect
Target sequence (Q99816 whole entry, looked up): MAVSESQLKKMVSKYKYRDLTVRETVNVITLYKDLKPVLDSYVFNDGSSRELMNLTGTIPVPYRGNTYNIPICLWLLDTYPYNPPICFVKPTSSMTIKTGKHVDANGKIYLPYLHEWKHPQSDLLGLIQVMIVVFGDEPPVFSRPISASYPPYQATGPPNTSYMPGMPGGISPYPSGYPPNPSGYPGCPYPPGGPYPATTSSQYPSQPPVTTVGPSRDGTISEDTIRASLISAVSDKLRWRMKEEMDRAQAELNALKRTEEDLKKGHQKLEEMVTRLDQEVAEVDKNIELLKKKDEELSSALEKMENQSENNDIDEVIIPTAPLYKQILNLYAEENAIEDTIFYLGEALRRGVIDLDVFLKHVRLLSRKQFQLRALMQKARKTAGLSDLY
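Fluorescence anisotropy tracks displacement of a FITC-tagged PTAP peptide (50 nM) from the Tsg101 binding domain (10 uM), following a 20 min room-temperature incubation at pH 7.5.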
USP1 inh – Inhibitors of USP1/UAF1: Primary Screen; recombinant USP1/UAF1, Ub-Rhodamine cleavage fluorescence; AID 743255, 2014; 390,000 compounds, 0.23% hits; Potency, µM (titrated, usually from 57.1 µM), inactives show at the highest dose activity change, negative = inhibition, hits mostly inhibitors; also: % is scaled to controls: 0 for no effect and ±100 for the full control effect; nearly all actives have a fitted effect of over 60% in size
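1 nM enzyme complex + cpd, 15 min RT; start with Ub-Rho 150nM final; kinetic fluorescence ex 480/em 540, 6 reads q60 s. Buffer 50mM HEPES pH 7.8, 0.5mM EDTA, 0.1 mg/ml BSA, 1mM TCEP, 0.01% Tween-20.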
PLK1 PBD block – qHTS for Inhibitors of PLK1-PDB (polo-like kinase 1 - polo-box domain): Primary Screen | Serine/threonine-protein kinase PLK1 (Homo sapiens), P53350 | Plk1 PBD binding of FITC phosphopeptide, fluorescence polarization | Potency, µM, for the others: max response, negative = inhibition, usual class: inhibitors | 360,000 compounds, 2.8% hits; also: series mostly up to about 57 µM; % is scaled to controls: 0 for no effect and ±100 for the full control effect; nearly all actives have a fitted effect of over 65% in size
VDR inhibitor – Inhibitors of the vitamin D receptor (VDR): qHTS; Potency, µM, inactives show max response, negative = inhibition, usual class: inhibitors; VDR-SRC2-3 peptide fluorescence polarization, 2 h; 400,000 compounds, 0.93% hits; Vitamin D3 receptor (Homo sapiens), P11473; also: % is scaled to controls: 0 for no effect and ±100 for the full control effect
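Fluorescence polarization assay measuring small-molecule disruption of VDR binding to the coregulator peptide SRC2-3. Compounds were pin-transferred (23 nl) into the reagent mix and incubated 2 h at room temperature before reading.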
KAT2A inh – qHTS Assay for Inhibitors of GCN5L2; Histone acetyltransferase KAT2A (Homo sapiens), Q92830; GCN5L2 HAT assay, ThioGlo1 CoA-SH fluorescence; Potency, µM (titrated, usually from 58.9 µM), without a hit: at the top dose activity change, negative = inhibition, most hits filed as inhibitors; 390,000 compounds, 0.21% hits; AID 504327, 2011; also: % is scaled to controls: 0 for no effect and ±100 for the full control effect
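GCN5L2 (20nM final) in 50mM HEPES, 0.1mM EDTA pH 7.5, 0.01% Tween-20 was preincubated 15 min at room temperature with compound, then given ThioGlo1 (50uM), H3(1-25) peptide (75uM) and acetyl-CoA (70uM); CoA-thiol fluorescence (Ex340/Em540) was read at 0 and 20 min.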
Starred values were filed as active, the others as inactive; ? = inconclusive; . = no result shown. Unless noted, calls follow the shape of the dose curve; as a rule, active = well fitted curve in the direction sought with a large enough effect; inconclusive = small, poorly fitted or top-dose-only effect, or another doubt; inactive = no such curve, though single readings can be large; an effect the other way counts as inactive or inconclusive. Potency is read from the fitted curve at half-maximal effect.

SMILES	TSG101-PTAP inh	USP1 inh	PLK1 PBD block	VDR inhibitor	KAT2A inh
Cc1cn([C@H]2C[C@H](O)[C@@H](CNCc3ccccc3)O2)c(=O)[nH]c1=O	.	-22%	-10%	.	.
N#Cc1c(SC(C(=O)O)c2ccccc2)nc2c(c1-c1cccs1)CCCC2 (stereo unspecified)	-14%	-7%	30µM*	-28%	-12%
O=C(N/N=C\c1ccc(CN(Cc2ccc(Cl)cc2)S(=O)(=O)c2ccccc2)o1)C(=O)Nc1ccc(F)cc1	2%	-19%	27µM*	-22%	-1%
c1ccc2oc(SCc3nc4ccccc4s3)nc2c1	0%	-24%	-12%	6%	.
CCCN1CNc2c(c(=O)[nH]c(=S)n2Cc2ccc(OC)c(OC)c2)C1	.	.	.	8%	.
O=C(Nc1nc(-c2ccccn2)cs1)c1ccc(F)c(S(=O)(=O)N2CCOCC2)c1	-5%	?	12µM*	89µM*	-10%
O=C(O)CSc1nnc(CNc2ccc(Cl)cc2)n1Cc1ccccc1	-3%	-16%	27µM*	?	-5%
Cc1c(OCC(=O)NCCCN2CCOCC2)ccc2c1oc(=O)c1ccccc12	0%	-13%	-5%	2%	3%
O=C(C=Cc1ccc2c(c1)OCO2)c1ccccc1	0%	-11%	-5%	40µM*	.
Cc1cc(C)c(CN2CCC(N3CCC(C(=O)NCC4CCCO4)CC3)CC2)cc1C (stereo unspecified)	0%	-25%	30µM*	?	-4%
COc1ccc2[nH]cc(CCNc3ccnc(-c4ccc(N(C)C)cc4)n3)c2c1	.	.	.	-18%	-29%
COc1ccc(OCc2nn3c(-c4cccc(OC)c4)nnc3s2)cc1	-7%	2%	-1%	-7%	-3%
COc1cccc(-c2nnc(SCC(=O)OC(C)C)n2Cc2ccco2)c1	-10%	-8%	27µM*	-13%	-1%
CC(NC(=O)[C@@H](C)NC(=O)[C@@H]1Cc2ccccc2CN1C(=O)OC(C)(C)C)c1ccccc1 (stereo partly specified)	-3%	-3%	-2%	-5%	3%
O=C(CCN1C(=O)/C(=C/c2ccccc2Cl)SC1=S)Nc1ccccc1C(=O)O	-10%	?	24µM*	79µM*	-21%
Cc1ccc(-c2csc(NC(=O)c3cccc(C)c3)c2C(=O)O)cc1	1%	-2%	?	-22%	.
COc1ccc(CCNC(=O)c2ccc3c(c2)NC(=O)C(CSCc2cc(C)ccc2C)N3)cc1OC (stereo unspecified)	.	.	.	.	28µM*
CCCOc1ccc(-c2nc(=S)[nH][nH]2)cc1	-4%	-3%	?	89µM*	-10%
CC1=C/C(=N\N=C2\NC(=O)C(CC(=O)Nc3ccccc3)S2)CC(C)(C)C1 (stereo unspecified)	-7%	-26%	24µM*	-17%	-5%
CC(=O)N1c2ccccc2Oc2cc3ccccc3cc21	-2%	-4%	-15%	-9%	-3%
CCS(=O)(=O)N1CCc2cc(C(=O)NCc3ccc(Cl)cc3)ccc21	.	-13%	.	8%	-6%
Cc1cc(NCCO)c2cc(O)ccc2n1	-1%	-15%	-5%	-3%	-20%
CCn1c2c(c3cc(C(=O)O)ccc31)CCCC2=O	-1%	-12%	30µM*	-10%	-3%
O=C(O)c1ccccc1NS(=O)(=O)c1ccc(NN=Cc2ccc(F)cc2)c([N+](=O)[O-])c1	-1%	-12%	24µM*	-24%	?
O=C(CS(=O)(=O)Cc1ccccc1)Nc1ccc(Br)cc1F	-7%	-5%	-1%	-24%	.
SMILES	TSG101-PTAP inh	USP1 inh	PLK1 PBD block	VDR inhibitor	KAT2A inh
CCN(CC)S(=O)(=O)c1ccc2c(c1)nc(CN(C)C(=O)c1cccc(Cl)c1)n2C	.	-6%	.	7%	3%
O=C(CSc1ccccn1)Nc1ccc(Cl)cn1	-9%	-20%	24µM*	-21%	-6%
Cc1[nH]n(-c2ccccc2)c(=O)c1N=Nc1cccc(Cl)c1	0%	-20%	2%	7%	-17%
COc1ccc(-c2cc(OC(=O)c3ccc(Cl)cc3)c3c(C)oc(C)c3c(=O)c2)cc1	.	-1%	.	?	-8%
CC1CCN(c2csc3ccc(F)cc3c2=O)CC1	.	?	.	14%	-21%
O=[N+]([O-])c1cccc(-c2ccc3nnc(SCc4ccccn4)n3n2)c1	-3%	-21%	24µM*	?	-3%
COc1ccccc1CNc1ccnc(-c2cccnc2)n1	.	.	.	?	-3%
Cc1nc2c3ccccc3n(Cc3ccccc3F)c2s1	-7%	-17%	-8%	45µM*	-9%
Cc1ccc(C)c(NC(=O)CCc2ccc(S(=O)(=O)NC3CCCCC3)cc2)c1	-3%	-13%	6.7µM*	-8%	-5%
C[C@H](CO)N1C[C@H](C)[C@H](CN(C)Cc2cccc(C(F)(F)F)c2)OCc2ccccc2-c2c(n(C)c3ccccc23)C1=O	.	-12%	5%	.	.
O=C(COc1ccccc1F)Nc1cc(S(=O)(=O)Nc2cccc(Cl)c2)ccc1O	-1%	-26%	24µM*	-19%	1%
Cc1cc(N2C(=O)C(O)=C(C(=O)c3cc4ccccc4o3)C2c2ccc(Br)cc2)no1 (stereo unspecified)	-17%	-13%	21µM*	?	?
COc1ccc(-c2nc3c(C#N)c[nH]n3c2NC2CCCCC2)cc1	.	?	.	3%	-8%
Cc1nc(C)c(C(=O)Nc2ncc([N+](=O)[O-])s2)o1	0%	-9%	27µM*	?	?
C[C@@H]1CN([C@H](C)CO)C(=O)CCCn2cc(nn2)CO[C@H]1CN(C)C(=O)Nc1ccc(-c2cccs2)cc1	.	26%	-29%	.	.
CC(=O)N1C(=O)C2(C(C#N)=C(N)Oc3n[nH]c(-c4ccccn4)c32)c2ccccc21 (stereo unspecified)	-1%	-23%	24µM*	-15%	-9%
CN(C(=O)CSc1nc2ccc(NC(=O)COc3ccccc3Cl)cc2s1)c1ccccc1	.	-20%	.	6%	-7%
CN(C)c1ccc(/C=C2\CCC/C(=C\c3ccccc3)C2=O)cc1	?	32µM*	-11%	-6%	3%

Screening results deposited in PubChem BioAssay by National Center for Advancing Translational Sciences (NCATS).
